The nature of experiment [1]: qHTS profiling of the MIPE4 collection as inhibitors of Plasmodium falciparum (3D7) proliferation (AID 743344; call rule not given here;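 also: scaled between DMSO vehicle wells and 0.29 µM artemisinin as full inhibition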). The following applies: P. falciparum 3D7 in erythrocytes, SYBR Green DNA fluorescence, 72 h; at 28.5 µM unless noted. Summed up: (§1)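 Erythrocytes infected with P. falciparum (0.3% parasitemia, 2.5% hematocrit) incubated with compounds 72 h at 37 C, 5% CO2. Lysis with saponin/Triton buffer containing SYBR Green I, overnight at room temperature in the dark; DNA fluorescence (485/535 nm) normalised to 0.29 uM artemisinin and DMSO.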
In general terms: qHTS replaces the single test concentration by a dilution series.

Experiment [2] in a line: qHTS profiling of the MIPE4 collection as inhibitors of Plasmodium falciparum (HB3) proliferation (AID 743347; call rule not given here;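 also: plate controls were DMSO vehicle wells for no effect and artemisinin wells for full effect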). The following applies: P. falciparum HB3 in erythrocytes, SYBR Green DNA, 72 h; at 28.5 µM unless noted. Summed up: as §1
Experiment [3] is described as follows: qHTS for Inhibitors of the Functional Ribonucleoprotein Complex (vRNP) of Lassa (LASV) Arenavirus: LASV Primary Screen - GLuc reporter signal (AID 1347082; calls by dose curve; tested in HEK293 reporter line; also: % is scaled to controls: 0 for no effect and ±100 for the full control effect; nearly all actives have a fitted effect of over 60% in size).
A short description of experiment [4]: qHTS for Inhibitors of the Functional Ribonucleoprotein Complex (vRNP) of Lassa (LASV) Arenavirus: Viability assay - alamar blue signal for LASV Primary Screen (AID 1347083; calls by dose curve; tested in HEK293 reporter line; also: nearly all actives have a fitted effect of over 80% in size; also: potency is read from the fitted curve at half-maximal effect).
Experiment [5] in a line: qHTS for Inhibitors of the Functional Ribonucleoprotein Complex (vRNP) of Lymphocytic Choriomeningitis Arenaviruses (LCMV): Viability assay - alamar blue signal for LCMV Primary Screen (AID 1347085; calls by dose curve; tested in HEK293 reporter line; also: nearly all actives have a fitted effect of over 80% in size; also: potency is read from the fitted curve at half-maximal effect).
In experiment [6] the target is Nucleoprotein (Lymphocytic choriomeningitis virus (strain Armstrong)) (UniProt P09992). Nature of the experiment: qHTS for Inhibitors of the Functional Ribonucleoprotein Complex (vRNP) of Lymphocytic Choriomeningitis Arenaviruses (LCMV): LCMV Primary Screen - GLuc reporter signal (AID 1347086). Also: nearly all actives have a fitted effect of over 70% in size. Also: potency is read from the fitted curve at half-maximal effect. As to activity change, negative = inhibition: % is scaled to controls: 0 for no effect and ±100 for the full control effect.
Nucleoprotein (Lymphocytic choriomeningitis virus (strain Armstrong)), sequence (P09992 whole entry, looked up): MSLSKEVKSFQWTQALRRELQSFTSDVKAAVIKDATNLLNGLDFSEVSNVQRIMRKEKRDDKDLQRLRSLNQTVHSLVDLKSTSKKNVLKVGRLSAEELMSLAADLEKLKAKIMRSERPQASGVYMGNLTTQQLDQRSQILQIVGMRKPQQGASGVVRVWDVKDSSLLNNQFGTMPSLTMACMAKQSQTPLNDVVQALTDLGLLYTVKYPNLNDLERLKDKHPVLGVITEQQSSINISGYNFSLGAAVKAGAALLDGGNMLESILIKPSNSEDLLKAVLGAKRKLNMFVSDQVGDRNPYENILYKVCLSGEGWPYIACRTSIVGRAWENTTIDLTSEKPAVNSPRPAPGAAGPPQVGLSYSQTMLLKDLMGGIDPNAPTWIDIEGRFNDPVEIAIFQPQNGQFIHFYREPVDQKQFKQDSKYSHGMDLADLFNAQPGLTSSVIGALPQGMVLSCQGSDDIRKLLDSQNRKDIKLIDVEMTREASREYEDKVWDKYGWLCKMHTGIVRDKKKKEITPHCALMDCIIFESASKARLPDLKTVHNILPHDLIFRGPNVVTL
Experiment [7] can be described thus: Cytotoxicity counterscreen for inhibitors of SARS-CoV-2 cell entry (AID 1645845). Also: nearly all actives have a fitted effect of over 50% in size. The gist of the method:
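48 h compound treatment (after 1 h preincubation), HEK293-ACE2 cells, 37 C/5% CO2; ATP luminescence endpoint; normalized to cell wells and media blanks.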
For orientation: Counterscreens check selectivity or assay interference.

The nature of experiment [8]: Primary qHTS to identify inhibitors of SARS-CoV-2 cell entry (AID 1645846). Also: nearly all actives have a fitted effect of over 45% in size. Also: potency is read from the fitted curve at half-maximal effect. The following applies: activity change, negative = inhibition: at 57.1 µM (top of the series) unless noted. The gist of the method: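 Using luciferase-reporting pseudoviruses carrying Wuhan-Hu-1 spike, the screen tracks entry into stably ACE2-expressing cells over 48 hr. Activity is expressed relative to spike particles versus particles lacking any fusion protein.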

For the next experiment, the system named is CRL-7250. Nature of the experiment: qHTS assay to identify novel small-molecules to repurpose for Merkel cell carcinoma treatment (AID 1296009; active = well fitted inhibition curve with a large enough effect; also: nearly all actives have a fitted effect of over 60% in size). Conditions: MCC and control cell lines, CellTiter-Glo viability, 72 h; series mostly up to 92 µM. Summed up: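 After compound transfer in DMSO, plates were kept 72 hr at 37 degree celsius. Luminescent ATP signal from CellTiter-Glo served as viability measure, normalized against DMSO and no-cell controls.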

The nature of experiment [9]: Confirmatory qHTS to identify inhibitors of SARS-CoV-2 cell entry (AID 1645844). Also: potency is read from the fitted curve at half-maximal effect; nearly all actives have a fitted effect of over 45% in size. The gist of the method:
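Luminescence from a luciferase reporter, read 48 hr after pseudotyped-particle addition, gives entry signal, normalised to spike-bearing PP wells and bald PP lacking fusion protein wells. Cells are Expi293F stably expressing human ACE2, compound-pretreated 1 hr.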

Experiment [10] is described as follows: VSVG counterscreen qHTS to identify inhibitors of SARS-CoV-2 cell entry (AID 1645847). Also: potency is read from the fitted curve at half-maximal effect; nearly all actives have a fitted effect of over 65% in size. Summed up:
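Entry of VSV-G pseudotyped particles into human ACE2-expressing HEK293 cells was measured by luciferase luminescence 48 h after infection, with compound added 1 h beforehand.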

Experiment [11] in a line: Confirmatory qHTS for activators (rescue) of SARS-CoV-2 Cytopathic Effect (CPE) (AID 1508606). Also: potency is read from the fitted curve at half-maximal effect; nearly all actives have a fitted effect of over 70% in size.
In experiment [12] the target is Bile acid receptor (Homo sapiens) (UniProt Q96RI1). Description: qHTS assay for small molecule agonists of farnesoid X receptor signaling (AID 588527).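 Also: 0% = vehicle basal and 100% = reference agonist.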 Conditions: HEK293T FXR-UAS-bla, beta-lactamase ratio, 16 h; activation: stronger effect = higher value. The gist of the method: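 FXR-UAS-bla HEK293T cells (10% dialyzed FBS) preincubated 5-7 h at 37 C, then compounds at up to 92 uM for 16 h at 37 C. CCF4 beta-lactamase read-out after 2 h RT. Normalized to chenodeoxycholic acid (100 uM) and DMSO; Hill fit gave EC50 and efficacy.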
Bile acid receptor (Homo sapiens), sequence (Q96RI1 whole entry, looked up): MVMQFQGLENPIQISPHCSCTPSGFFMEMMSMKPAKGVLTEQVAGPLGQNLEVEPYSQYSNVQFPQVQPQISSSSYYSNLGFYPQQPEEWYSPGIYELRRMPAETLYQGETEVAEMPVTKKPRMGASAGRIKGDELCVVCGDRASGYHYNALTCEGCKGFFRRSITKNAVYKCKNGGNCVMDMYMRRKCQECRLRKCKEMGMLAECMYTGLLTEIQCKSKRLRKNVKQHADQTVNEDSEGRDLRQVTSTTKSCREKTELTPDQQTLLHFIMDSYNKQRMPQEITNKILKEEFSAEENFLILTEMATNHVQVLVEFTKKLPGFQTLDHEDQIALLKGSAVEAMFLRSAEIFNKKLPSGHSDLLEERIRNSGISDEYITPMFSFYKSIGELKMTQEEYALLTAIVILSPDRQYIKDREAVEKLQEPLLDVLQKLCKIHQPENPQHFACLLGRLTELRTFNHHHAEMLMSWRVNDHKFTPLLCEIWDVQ

The nature of experiment [13]: qHTS profiling of the MIPE4 collection as inhibitors of Plasmodium falciparum (DD2) proliferation (AID 743345; call rule not given here). The following applies: P. falciparum Dd2 in erythrocytes, SYBR Green DNA, 72 h; at 28.5 µM unless noted. Summed up:
as §1

The structures appear in SMILES notation. Values joined by “and” are separate entries in the source; they are usually repeats but may differ in a detail not shown here. Equal entries are not always repeated. Results filed as inconclusive are left out. Active and inactive are the calls of the source. Unless noted, calls follow the shape of the full dose curve.

The molecule `c1coc(CNc2ncnc3nc[nH]c23)c1` returned a parasite growth, % of DMSO control in experiment [1] of 71.1%. This molecule displayed a growth, % of control in [2] of 65.3%. The Potency entry (in experiment [3]; in [4]; in experiment [5]; in experiment [6]; in experiment [7]; in the experiment on CRL-7250) was “inactive” throughout. In addition, the activity change, negative = inhibition in experiment [8] came to 0.628%.
For the molecule `Nc1nc(=O)n([C@H]2C[C@H](O)[C@@H](CO)O2)cc1F`, the Potency was 0.769 µM (active) in experiment [4], 1.93 µM (active) in experiment [5], 0.0108 µM (active) in [9] and 0.0136 µM (active) in experiment [10]. Besides, the Potency result (in [7]; in the experiment with CRL-7250) was “inactive” in each case. The activity change, negative = inhibition in [8] was -95.3%.
Regarding `O=c1cc(-c2cccc3c2Sc2ccccc2S3)oc(N2CCOCC2)c1`, the Potency result (in experiment [3]; in [6]; with CRL-7250) was “inactive” each time. The Potency in experiment [11] was 3.55 µM (active).
Take `CC(C)(OCc1nn(Cc2ccccc2)c2ccccc12)C(=O)O`: the Potency result (in [3]; in experiment [7]; in experiment [8]; with CRL-7250) was “inactive” throughout.
`CN(C)C(=O)[C@H](O)[C@H](Cc1ccccc1)NC(=O)c1cc2cc(Cl)ccc2[nH]1`: the Potency entry (in experiment [3]; in experiment [5]; in [6]; in the experiment on CRL-7250) was “inactive” each time. In experiment [8], the activity change, negative = inhibition is -8.95%.
On to `C[C@](Cc1c[nH]c2ccccc12)(NC(=O)OC1C2CC3CC(C2)CC1C3)C(=O)NC[C@H](NC(=O)CCC(=O)O)c1ccccc1` (some centres undefined), for which the Potency result (in [3]; in experiment [6]; in experiment [7]; in experiment [8]; in the experiment on CRL-7250) was “inactive” each time.
Regarding `O=c1c(O)c(-c2ccc(O)cc2)oc2cc(O)cc(O)c12`, in experiment [12], the activation is 0.454% (inactive) and 2.54% (inactive). Also, the Potency result (in [3]; in [4]; in experiment [6]; in experiment [7]; in experiment [8]; in the experiment with CRL-7250) was “inactive” throughout.
Consider `Cc1c(NC(=O)c2ccc(C(C)(C)C)cc2)cccc1-c1cn(C)c(=O)c(Nc2ccc(C(=O)N3CCOCC3)cc2)n1`, for which the Potency entry (in experiment [3]; in [4]; in [6]; in [7]; in [8]; in the experiment with CRL-7250) was “inactive” throughout.
As to `Nc1ncnc2c1ncn2[C@@H]1O[C@H](CO)[C@@H](O)[C@@H]1O`, the Potency entry (in experiment [3]; in experiment [4]; in experiment [6]; in experiment [7]; in the experiment with CRL-7250) was “inactive” throughout. Moreover, the Potency in experiment [8] is 28.2 µM (active).
Take `CN(CC(=O)N(Cc1ccc(C2CCCCC2)cc1)c1ccc(C(=O)O)c(O)c1)S(=O)(=O)c1c(F)c(F)c(F)c(F)c1F`: the Potency entry (in experiment [3]; in experiment [6]; in experiment [7]; in the experiment on CRL-7250) was “inactive” throughout. Further, the Potency in experiment [4] is 27.3 µM (active). In addition, in [8], the activity change, negative = inhibition is -15.1%.
Take `Nc1ncnc2c1c(-c1cccc(OCc3ccccc3)c1)cn2C1CC(CN2CCC2)C1` (centres undefined): the Potency entry (in experiment [3]; in experiment [4]; in experiment [6]; in [7]; with CRL-7250) was “inactive” each time.
`COC(=O)[C@H](CCCN=C(N)N)NS(=O)(=O)c1ccc(C)cc1`: the Potency entry (in experiment [3]; in [7]; in the experiment with CRL-7250) was “inactive” in each case. For the same molecule, in [5], the Potency is 17.2 µM (active). In addition, the activity change, negative = inhibition in experiment [8] is -0.183%.
Regarding `O=C(O)c1ccc(Nc2ncc3c(n2)-c2ccc(Cl)cc2C(c2c(F)cccc2F)=NC3)cc1`, the Potency result (in experiment [3]; in experiment [6]; in [7]; with CRL-7250) was “inactive” throughout. Also, the Potency in experiment [4] was 10.9 µM (active); in [9] it was 0.242 µM (active).
In the case of `O=C1NC(=O)C(=Cc2cccc(C(F)(F)F)c2)S1`, in experiment [4], the Potency is 13.7 µM (active). The Potency entry in the experiment on CRL-7250 was “inactive”.
For `COc1cccc(Nc2c(C(N)=O)cnc3c(C)cc(S(=O)(=O)c4cccc(C(=O)N(C)C)c4)cc23)c1`, the Potency in experiment [4] is 21.1 µM (active); in [5], 13.3 µM (active); in [6], 16.8 µM (active). In addition, the Potency result (in [7]; in experiment [8]; with CRL-7250) was “inactive” each time.
In experiment [1], `CC1(C)CC(O)CC(C)(C)N1[O]` returned a parasite growth, % of DMSO control of 99.3%. In addition, the parasite growth remaining, % of DMSO control (lower = more inhibition) in experiment [13] came to 97.3%. Besides, the growth, % of control in experiment [2] was found to be 60.2%. For the same molecule, the Potency entry (in experiment [3]; in [4]; in experiment [6]; in the experiment on CRL-7250) was “inactive” throughout.
As for `CCCCOc1ccc(C(=O)Nc2ccc(F)cc2F)cc1`, the Potency result (in experiment [3]; in [6]; in experiment [8]; in the experiment with CRL-7250) was “inactive” each time.

These data come from PubChem BioAssay (NCATS).
